Laboratory results from PubChem BioAssay (NCI).
The panel holds about 83,000 compounds, 20% with a hit somewhere; the sample as a whole holds those more often.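 The endpoint reported here, percent growth, reads 100 for growth as untreated, 0 for no net growth and -100 for all cells dead.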 Active and inactive are the calls of the source. How the source made its calls: active means growth percent below 10; inactive means the rest.

Tested on: KM12 colon
Test: NCI-60 one-dose screen, 48 h (100 = growth as untreated, 0 = no growth, -100 = all killed)
Conditions: 10 µM unless noted

Row | Compound | growth
1 | CC(=O)Nc1ccc(O)c(C)c1 | 106% (inactive)
2 | O=C(c1cccc(C(=O)c2ccc3c4c(cccc24)C(=O)N(c2ccccc2)C3=O)c1)c1ccc2c3c(cccc13)C(=O)N(c1ccccc1)C2=O | 98.2% (inactive)
3 | Cc1ccc(S(=O)(=O)Oc2ccc3sc4c(CO)ccc(NCCN(C)C)c4c(=O)c3c2)cc1 | -68.6% [100 µM] (active)
4 | O=C1NC(=O)/C(=C\c2ccncc2)N1 | 86.9% (inactive)
5 | O=C(c1ccccc1O)N1CCCC1 | 107% (inactive)
6 | C1Cc2onc(-c3noc4c3CCC4)c2C1 | 106% (inactive)
7 | O=S(=O)(O)c1ccc(O)c(C2CCCCC2)c1 | 105% (inactive)
8 | CNc1ccccc1C(=O)N/N=C/C=C/c1ccccc1 | 22.2% (inactive)
9 | O=C(O)CC1=CCCCC1 | 98% (inactive)
10 | CC(C)c1ccc(C(=O)OCCCl)cc1 | 115% (inactive)
11 | CCCCCCCCNC(=O)C(C)C | 102% (inactive)
12 | Cc1ccc(C)c2c1CCC2=O | 100% (inactive)
13 | CC1(C)CCC(C)(C)NC(=S)N1 | 99.1% (inactive)
14 | COc1ccc(/C=N/NC(=O)COCC(=O)N/N=C/c2ccc(OC)cc2)cc1 | 107% (inactive)
15 | Cc1ccccc1NC(=O)Oc1ccc(Cl)cc1C(=O)c1ccccc1 | 90.4% (inactive)
16 | CC(=O)c1cccs1 | 102% (inactive)
17 | CSc1cnc2ccccc2n1 | 101% (inactive)
18 | CCCC(OC(C)=O)c1ccc2c(c1)OCO2 (configuration not stated) | 106% (inactive)
19 | CC(C)N(C(=O)c1ccccc1)C(C)C | 111% (inactive)

Row | Compound | growth
20 | O=C(O)c1ccc(OCc2ccccc2)cc1 | 111% (inactive)
21 | COc1cc(C(=O)O)c(O)c(C(C)(C)C)c1 | 104% (inactive)
22 | CC1(C)OC2C(CO)OC(n3ccc(=O)[nH]c3=O)C2O1 (configuration not stated) | 102% (inactive)
23 | Cc1cccnc1NC1OC(=O)c2ccccc21 (configuration not stated) | 105% (inactive)
24 | NS(=O)(=O)c1cc(=O)[nH]c(=O)[nH]1 | 104% (inactive)
25 | CCC1CCC(C)NC1 (configuration not stated) | 97.6% (inactive)
26 | Cc1ccc2[nH]c3ccccc3c2c1 | 101% (inactive)
27 | C=C1C(=O)C2CCN1CC2 | 102% (inactive)
28 | C=CCNC(=S)N/C=C(/C(=O)c1ccccc1)c1ccccc1 | 104% (inactive)
29 | CCc1ccccc1C(=O)N(CC)CC | 103% (inactive)
30 | CN(C)CCOC(=O)Nc1ccc(Cc2ccc(NC(=O)OCCN(C)C)cc2)cc1 | 78.8% [100 µM] (inactive)
31 | CC(C)NC(=O)OCc1c(COC(=O)NC(C)C)c(-c2ccc(Cl)cc2)n2c1CCC2 | 100% (inactive)
32 | Nc1ccc2c(c1)Cc1cc(N)c(N)cc1-2 | 94.3% (inactive)
33 | CCOC(=O)C(=O)CC(=O)c1ccccc1 | 96.3% (inactive)
34 | CCNc1ncnc2[nH]ncc12 | 103% (inactive)
35 | COc1nc(Nc2cccc(C(F)(F)F)c2)nc(OC)n1 | 97.8% (inactive)
36 | CC(=O)c1cccc(O)c1 | 103% (inactive)
37 | CC(C)c1ccccc1NC(=O)N1CCC(C(C)C)CC1 | 113% (inactive)
